Screening data (PubChem BioAssay)
Sampled rows, rich in hits. Any-hit rate of the full collection: about 18%.
TDP1 cell noCPT = qHTS for Inhibitors of human tyrosyl-DNA phosphodiesterase 1 (TDP1): qHTS in cells in absence of CPT. DT40 Tdp1-/- hTDP1 cells, no CPT, ATP luminescence, 48 h. AID 686978, 2013. actives 15% (n = 420,000). Potency, µM (titrated, usually from 46.2 µM), without a hit: top-dose activity change, negative = growth inhibition, actives largely listed as inhibitors; also: potency is read from the fitted curve at half-maximal effect; nearly all actives have a fitted effect of over 55% in size
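Camptothecin absent (DMSO only). Human TDP1-complemented DT40 knockout cells, 400 cells/well, 37 °C for minimum 48 hr; ATP measured via CellTiter-Glo, 30 min dark incubation, luminescence.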
Six1-Eya2 inh = qHTS Assay for Inhibitors of the Six1/Eya2 Interaction; Homeobox protein SIX1 (Homo sapiens) + Protein phosphatase EYA2 (Homo sapiens), …; AlphaScreen GST-Six1/His-Eya2 binding, biochemical; active compounds read low; activity change, % (test concentration not listed); actives 0.56% (n = 360,000); AID 651725, 2012; in the data active = activity change below about -65%; inconclusive = mostly about -30% to -63%
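Six1/Eya2 binding was read as AlphaScreen signal after compounds were pinned into GST-Six1 plus His-tagged Eya2 (5X stock 250/500 nM) in pH 8.0 Tris/NaCl/TCEP buffer, beads added, then incubated 1 h, 37 C, dark.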
DT40 TDP1 CPT = qHTS for Inhibitors of human tyrosyl-DNA phosphodiesterase 1 (TDP1): qHTS in cells in presence of CPT; chicken DT40 Tdp1-/-;hTDP1 cells + 20 nM CPT, ATP luminescence, 48 h; actives 12% (n = 420,000); AID 686979, 2013; Potency, µM (top dose mostly 46.2 µM), for inactives: at the top dose activity change, negative = growth inhibition, usual class: inhibitors; also: potency is read from the fitted curve at half-maximal effect; nearly all actives have a fitted effect of over 55% in size
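Chicken DT40 Tdp1-/- cells complemented with human TDP1, 400 cells/well, exposed to compounds plus 20 nM camptothecin for at least 48 h at 37 C; viability read as ATP content by CellTiter-Glo luminescence.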
IL1B secr inh = qHTS for Inhibitors of Inflammasome Signaling: IL-1-beta AlphaLISA Primary Screen | AID 743279, 2014 | activity change, % at 57.5 µM | actives 4.7% (n = 360,000) | THP-1 LPS/ATP IL-1B secretion, AlphaLISA, 16 h; active compounds read low; in the data active = activity change below about -50%; inconclusive = mostly about -30% to -49%
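Secreted IL-1B measured by AlphaLISA bead assay after 16 h compound exposure of THP-1 cells; compounds (final up to 57.5 uM) added 1 h before LPS (250 ng/mL) and ATP (1.25 mM) stimulation; lower signal means less secretion.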
TDP1 block = qHTS Assay for Inhibitors of Tyrosyl-DNA Phosphodiesterase (TDP1). Potency, µM (highest dose often 130 µM), for inactives: top-dose activity change, negative = inhibition, actives largely listed as inhibitors. actives 0.28% (n = 350,000). AID 485290, 2010. recombinant TDP1, AlphaScreen DNA substrate cleavage; also: potency is read from the fitted curve at half-maximal effect; nearly all actives have a fitted effect of over 40% in size
Target sequence (Q9NUW8 whole entry, looked up): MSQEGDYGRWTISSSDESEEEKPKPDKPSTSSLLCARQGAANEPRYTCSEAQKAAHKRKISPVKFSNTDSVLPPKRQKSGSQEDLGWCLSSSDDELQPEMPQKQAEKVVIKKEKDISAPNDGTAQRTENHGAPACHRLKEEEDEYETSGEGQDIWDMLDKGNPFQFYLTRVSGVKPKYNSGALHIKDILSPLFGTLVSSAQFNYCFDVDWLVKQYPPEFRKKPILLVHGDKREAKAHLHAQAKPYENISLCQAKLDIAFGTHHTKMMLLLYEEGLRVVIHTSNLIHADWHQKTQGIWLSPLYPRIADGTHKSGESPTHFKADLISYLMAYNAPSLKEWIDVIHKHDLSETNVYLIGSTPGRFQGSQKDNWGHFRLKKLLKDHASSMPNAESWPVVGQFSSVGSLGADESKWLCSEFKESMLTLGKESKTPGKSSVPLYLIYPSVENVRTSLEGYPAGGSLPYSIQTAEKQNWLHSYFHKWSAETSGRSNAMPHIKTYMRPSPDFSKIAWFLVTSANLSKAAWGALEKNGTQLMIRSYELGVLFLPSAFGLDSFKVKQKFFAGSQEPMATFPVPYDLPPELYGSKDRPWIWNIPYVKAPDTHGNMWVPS
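Recombinant E. coli-expressed Tdp1 (1 nM) preincubated with compound 15 min at RT, then 5'-biotin/3'-phosphotyrosine-FITC DNA substrate (15 nM) added for 5 min. AlphaScreen beads (10 ug/ml) added, 10 min RT; tyrosine-FITC cleavage read as signal loss.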
CtBP-E1A inh = qHTS Assay for Inhibitors of the CtBP/E1A Interaction | CtBP / adenovirus E1A interaction (AlphaScreen) | AlphaScreen GST-E1A/His-CtBP binding, 1536-well; active compounds read low | activity change, % (test concentration not listed) | actives 0.49% (n = 340,000) | AID 651724, 2012; in the data active = activity change below about -65%; inconclusive = mostly about -30% to -63%
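In 5 uL wells, 23 nL compound meets equimolar GST-E1A and His-CtBP (5X stock 125 nM each) for 2 h, 37 °C. Beads (5X, 50 ug/mL) then 1 h, 37 °C, dark.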
* marks the source's active call; other numbers are inactive results; ? = inconclusive; / = no result given; [ ] = another dose, or the depositor's remark. Unless noted, calls follow the shape of the dose curve; as a rule, active = well fitted curve in the direction sought with a large enough effect; inconclusive = small, poorly fitted or top-dose-only effect, or another doubt; inactive = no such curve, though single readings can be large; an effect the other way counts as inactive or inconclusive. % is scaled to controls: 0 for no effect and ±100 for the full control effect.

SMILES | TDP1 cell noCPT | Six1-Eya2 inh | DT40 TDP1 CPT | IL1B secr inh | TDP1 block | CtBP-E1A inh
Cc1ccc(S(=O)(=O)Nc2ccc(Nc3ccccc3)cc2)cc1 | ? | -13 | ? | -8 | / | -12
CN(C)C(=O)c1cccc(-c2cnc3c(NC=O)cc(-c4cccc(C(F)(F)F)c4)cn23)c1 | 8.2µM* | -16 | 8.2µM* | 0 | / | -15
COc1ccc(CNCCc2ccccc2)cc1OCC(N)=O | 1% | -2 | -4% | -6 | 2% | 2
Cc1ccccc1Nc1nc(N)nc(COC(=O)c2ccc3c(c2)OCCO3)n1 | ? | -11 | -26% | -13 | / | -7
CN(C)c1ccc(N=Cc2ccncc2)cc1 | 5.6µM* | / | 6.3µM* | / | / | /
COc1cccc(/C=N/NC(=O)C(=O)NCc2cccnc2)c1OC | 10% | 4 | 17% | 0 | 8% | 0
COc1ccc2c(-c3ccc(OCCN4CCOCC4)cc3)c(-c3ccccc3OC)sc2c1 | 21µM* | -23 | 21µM* | -4 | 2%[56.1 µM] | -28
C=CCn1c(SCC(=O)Nc2nccs2)nnc1-c1cc2cccc(OC)c2o1 | ? | 0 | ? | 17 | 7% | -1
Cc1nc2ccc(C(=O)N3c4ccccc4N=C(c4ccc5c(c4)OCO5)C3C(=O)NCc3ccccc3)cc2[nH]1 (configuration not stated) | 1.6µM* | -10 | 2.1µM* | -2 | / | -13
CCCCNC(=O)C1(C)CCCCN1C(=O)c1cc(C)n(C(C)(C)C)n1 (configuration not stated) | ? | 4 | -23% | 14 | / | 7
O=C(CCc1nc2ccccc2c(=O)[nH]1)Nc1cccc(S(=O)(=O)N2CCCCC2)c1 | 21µM* | -29 | ? | -3 | 0% | -2
Cc1ccc(Nc2nc(-c3ccc(S(=O)(=O)N4CCCC4)cc3)cs2)cc1C | 21µM* | -13 | ? | ? | 8% | -7
Cc1ccc(-c2noc(CCC(=O)NCCN3CCOCC3)n2)cc1 | -2% | 5 | 15% | 26 | 6% | 15
COc1cc(-c2cc(C(=O)Nc3ccc(N4CCOCC4)cc3)c3ccccc3n2)cc(OC)c1OC | 1.8µM* | -27 | 2.6µM* | 84 | 9% | /
Cc1ccc(-c2nc(CS(=O)CC(=O)N3CCN(c4ccccc4)CC3)c(C)o2)cc1 (configuration not stated) | 15µM* | -5 | 23µM* | -25 | 10% | -5
CCn1c(SCC(=O)NC2CCS(=O)(=O)C2)nnc1-c1ccccc1 (configuration not stated) | -6% | -6 | 12% | -11 | 1% | 0
C#CCN(C[C@H]1[C@H](OC(=O)NCc2ccccc2)[C@H](OC(=O)NCc2ccccc2)C[C@H]2C(=O)N(c3ccccc3)C(=O)[C@@H]12)S(=O)(=O)c1ccc(C)cc1 | -15% | -2 | -23% | -21 | / | -6
COc1cc(C(=O)NCCN2C(=O)S/C(=C\c3cccs3)C2=O)cc(OC)c1OC | 16µM* | -7 | ? | -5 | 0% | -7
Cc1ccc(CN2C(=O)C(=O)c3cc(Br)cc(C)c32)cc1 | 1.5µM* | / | 2.3µM* | / | 10% | /
COc1ccc(Cn2c(SCc3ccc(C(=O)NC4CCCCC4)cc3)nc3cccnc32)cc1 | 15µM* | / | ? | / | 7% | /
O=C(N/N=C/c1ccc(C(=O)O)cc1)C1=NNC(c2ccccc2)(c2ccccc2)C1 | -3% | 5 | -10% | 6 | 3% | /
c1ccc(CN2CCN(CCCNc3ccc4nnc(-c5ccccc5)n4n3)CC2)cc1 | ? | -69* | ? | -25 | 3% | -27
